Only a selection was taken, and hits are over-represented in it overall.
TDP1 cell noCPT: qHTS for Inhibitors of human tyrosyl-DNA phosphodiesterase 1 (TDP1): qHTS in cells in absence of CPT; Potency, µM (top dose mostly 46.2 µM), hits mostly inhibitors; DT40 Tdp1-/- hTDP1 cells, no CPT, ATP luminescence, 48 h; AID 686978, 2013; 15% of 420,000 active; further: nearly all actives have a fitted effect of over 55% in size
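Camptothecin absent (DMSO only). Human TDP1-complemented DT40 knockout cells, 400 cells/well, 37 °C for minimum 48 hr; ATP measured via CellTiter-Glo, 30 min dark incubation, luminescence.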
TDP1 cell CPT: DT40-hTDP1 cell growth loss with CPT | chicken DT40 Tdp1-/-;hTDP1 cells + 20 nM CPT, ATP luminescence, 48 h | Potency, µM (titrated, usually from 46.2 µM), most hits filed as inhibitors | 12% of 420,000 active; further: nearly all actives have a fitted effect of over 55% in size
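Chicken DT40 Tdp1-/- cells stably complemented with human TDP1 were seeded at 400 cells/well in medium containing 20 nM camptothecin, exposed to pin-transferred compounds, and grown at 37 °C for at least 48 hr. Viability was read as ATP luminescence.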
HT1080NT lethal: kills 2HG-producing HT-1080-NT fibrosarcoma cells; 1.6% of 360,000 active; Potency, µM (doses to about 46.1 µM), actives largely listed as cytotoxic; HT-1080-NT fibrosarcoma viability, CellTiter-Glo ATP luminescence, 48 h;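 further: NT is the 2HG producing partner of a matched IDH1 knockdown line; nearly all actives have a fitted effect of over 55% in size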
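Viability by CellTiter-Glo luminescence after 48 h compound exposure at 37C of HT-1080-NT cells (750/well, RPMI, 5% FBS). % activity scaled between DMSO wells and medium-only wells, then curve-fitted and categorized by curve class.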
HT1080 IDH1KD tx: toxicity to HT-1080 IDH1 knockdown cells (counter line) | 2% of 360,000 active | AID 686971 | HT-1080 IDH1 knockdown viability, ATP luminescence, 48 h | Potency, µM (titrated, usually from 46.1 µM), most hits filed as cytotoxic
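Knockdown cells (IDH1KD HT-1080) received compounds 2 h after plating at 750 cells/well and were kept 48 h at 37 °C in 5% FBS RPMI. A CellTiter-Glo luminescence read gave % activity for curve fitting.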
ALOX12 inh: inhibitors of human 12S-lipoxygenase ALOX12. 1.1% of 580,000 active. Potency, µM (titrated, usually from 108 µM), most hits filed as inhibitors. purified 12hLO, xylenol orange hydroperoxide absorbance. P18054. AID 1671190
Target sequence (P18054 whole entry, looked up): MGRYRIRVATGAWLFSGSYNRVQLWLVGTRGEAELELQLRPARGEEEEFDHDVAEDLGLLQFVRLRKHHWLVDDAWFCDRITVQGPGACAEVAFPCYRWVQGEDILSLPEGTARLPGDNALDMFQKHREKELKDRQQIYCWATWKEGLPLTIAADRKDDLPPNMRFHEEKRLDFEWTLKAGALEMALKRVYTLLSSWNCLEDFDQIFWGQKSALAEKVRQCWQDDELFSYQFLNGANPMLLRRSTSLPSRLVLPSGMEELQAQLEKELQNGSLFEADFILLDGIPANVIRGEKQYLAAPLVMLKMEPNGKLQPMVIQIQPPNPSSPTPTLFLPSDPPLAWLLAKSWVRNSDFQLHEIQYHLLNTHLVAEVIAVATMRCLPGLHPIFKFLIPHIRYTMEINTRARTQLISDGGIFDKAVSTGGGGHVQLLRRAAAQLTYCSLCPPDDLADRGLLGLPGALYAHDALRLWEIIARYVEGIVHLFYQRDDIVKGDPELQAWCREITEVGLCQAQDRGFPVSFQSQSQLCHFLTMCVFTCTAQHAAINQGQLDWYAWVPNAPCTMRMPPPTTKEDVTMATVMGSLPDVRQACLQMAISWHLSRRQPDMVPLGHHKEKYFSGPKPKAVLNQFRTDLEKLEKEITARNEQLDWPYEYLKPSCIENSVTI
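Purified human 12hLO (150 nM final) in 25 mM Hepes, 0.01% Triton X-100, pH 7.0 was preincubated 15 min at room temperature with compound. Then 40 uM arachidonic acid was added, 30 min. Hydroperoxide was read by Fe-XO absorbance ratio 573/405 nm.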
IL-1B inflam inh: inflammasome signaling inhibition, IL-1 beta readout | THP-1 LPS/ATP IL-1B secretion, AlphaLISA, 16 h; active compounds read low | activity change, % at 57.5 µM | 4.7% of 360,000 active | AID 743279; in the data active means activity change below about -50%; inconclusive means mostly about -30% to -49%
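Secreted IL-1B measured by AlphaLISA bead assay after 16 h compound exposure of THP-1 cells; compounds (final up to 57.5 uM) added 1 h before LPS (250 ng/mL) and ATP (1.25 mM) stimulation; lower signal means less secretion.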
Hits are given with their value; [ ] = another dose, or the depositor's remark. Unless noted, the call rests on the fitted dose curve; in most records, active means well fitted curve in the direction sought with a large enough effect; inconclusive means small, poorly fitted or top-dose-only effect, or another doubt; inactive means no such curve, though single readings can be large; an effect the other way counts as inactive or inconclusive.

Results for O=S1(=O)N(CCN2CC=C(c3c[nH]c4cc(F)ccc34)CC2)c2cccc3c2N1CCC3 ?
TDP1 cell noCPT: 16µM; TDP1 cell CPT: 9.2µM; HT1080NT lethal: 13µM; HT1080 IDH1KD tx: 16µM; ALOX12 inh: inconclusive; IL-1B inflam inh: -59

How did COc1cc2c(cc1OCC1CC1)NC(=O)C21CCN(CCC(C)C)CC1 do in these assays?
ALOX12 inh: inactive

What do the screens show for `CCC(NC(=O)OC(C)(C)C)C(=O)Oc1cc(C)cc2oc(=O)c3c(c12)CCC3` (configuration not stated)?
TDP1 cell noCPT: 12µM; TDP1 cell CPT: 21µM; HT1080NT lethal: inactive; HT1080 IDH1KD tx: inactive; ALOX12 inh: inactive; IL-1B inflam inh: inactive

Results for CC(C)N1CCN(c2oc(C3CC3)nc2C#N)CC1 ?
ALOX12 inh: inactive

Results for COc1ccccc1NC(=O)c1oc2ccccc2c1NC(=O)c1ccccc1C(F)(F)F ?
TDP1 cell noCPT: 5.2µM; TDP1 cell CPT: 3.7µM; ALOX12 inh: inactive

Results for CC1CCN(CC(=O)Nc2ccc(C#N)c(Cl)c2)CC1 ?
ALOX12 inh: inactive

How did Cc1cccc(C)c1-n1nnnc1C(c1ccnc2ccccc12)N1CCC2(CC1)C(=O)NCN2c1ccccc1 (configuration not stated) do in these assays?
TDP1 cell noCPT: 14.6µM; TDP1 cell CPT: 23.1µM; HT1080NT lethal: inconclusive; HT1080 IDH1KD tx: inconclusive; ALOX12 inh: inconclusive; IL-1B inflam inh: inconclusive

How did CCOC(=O)[C@]12Cc3cc(OC)ccc3[C@H]1N(Cc1ccccc1)C(=O)c1cc(OC)ccc12 do in these assays?
TDP1 cell noCPT: 16µM; TDP1 cell CPT: inconclusive; HT1080NT lethal: inactive; HT1080 IDH1KD tx: inactive; ALOX12 inh: inactive; IL-1B inflam inh: inactive

What do the screens show for `CC(C)CC(=O)N1CC[C@@H]2COCCN(C)[C@@H]2C1`?
ALOX12 inh: inactive

What do the screens show for `Cc1ncc2c(n1)C[C@@H]1CC[C@H]2N1C(=O)c1ccccc1F`?
ALOX12 inh: inactive

Results for COc1cccc(C(c2nnnn2C2CCCC2)N2CCC3(CC2)C(=O)NCN3c2ccccc2)c1OC (configuration not stated) ?
TDP1 cell noCPT: 15µM; TDP1 cell CPT: inconclusive; HT1080NT lethal: inconclusive; HT1080 IDH1KD tx: inconclusive; ALOX12 inh: inactive; IL-1B inflam inh: inconclusive

Results for CCOC(=O)c1cc2cc(OC)ccc2n1C1CCN(Cc2ccccc2)CC1 ?
TDP1 cell noCPT: inconclusive; TDP1 cell CPT: inconclusive; HT1080NT lethal: inconclusive; HT1080 IDH1KD tx: inactive; ALOX12 inh: inactive; IL-1B inflam inh: inactive

What do the screens show for `CNCc1cn(C[C@H]2CC3CCN2C[C@@H]3C(=O)NC2CC2)nn1` (some centres not stated)?
ALOX12 inh: inactive

How did COC1CN(c2cccc(F)c2)C12CCNCC2 (configuration not stated) do in these assays?
ALOX12 inh: inactive

Results for CSCCC(c1nnnn1-c1ccc2c(c1)OCCO2)N1CCC(n2c(=O)[nH]c3ccccc32)CC1 (configuration not stated) ?
TDP1 cell noCPT: 7.31µM; TDP1 cell CPT: 7.31µM; HT1080NT lethal: inconclusive; HT1080 IDH1KD tx: inconclusive; ALOX12 inh: inactive; IL-1B inflam inh: inconclusive

Results for CCC(CC)c1cc([C@H]2CN3CC[C@H]2C[C@@H]3CO)nc(-c2ccncc2)n1 ?
ALOX12 inh: inactive

How did C[C@@H]1CNC(=O)c2c(C(=O)Nc3ccc(CNC(=O)OC(C)(C)C)cc3)ncn21 do in these assays?
TDP1 cell noCPT: 9.2µM; TDP1 cell CPT: 23µM; HT1080NT lethal: inactive; HT1080 IDH1KD tx: inactive; ALOX12 inh: inactive; IL-1B inflam inh: inactive

What do the screens show for `O=C(Cc1ccccc1F)N1CCN(C2CCN(Cc3cccnc3)C2=O)CC1` (configuration not stated)?
ALOX12 inh: inactive

Results for CCn1cc2nc(SCc3cc(C)ccc3C)n(Cc3ccc(OC)cc3)c(=O)c2n1 ?
TDP1 cell noCPT: 7.31µM; TDP1 cell CPT: 10.3µM; ALOX12 inh: inactive

How did CCOC(=O)c1ccc(-[n+]2c(-c3ccccc3)cc(-c3ccccc3)cc2-c2ccccc2)cc1 do in these assays?
TDP1 cell noCPT: 0.73µM; TDP1 cell CPT: 1µM; HT1080NT lethal: 18µM; HT1080 IDH1KD tx: 23µM; IL-1B inflam inh: -99

How did Nc1c(C(=O)NCCN2CCOCC2)c2nc3ccccc3nc2n1Cc1ccco1 do in these assays?
TDP1 cell noCPT: 14.6µM; TDP1 cell CPT: inconclusive; HT1080NT lethal: inactive; HT1080 IDH1KD tx: inactive; ALOX12 inh: inactive; IL-1B inflam inh: inactive

What do the screens show for `CSc1ccc(C2SCC(=O)Nc3n[nH]c(C)c32)cc1` (configuration not stated)?
ALOX12 inh: inactive

How did CCOC(=O)c1c(N)n(CCN2CCCCC2)c2nc3ccccc3nc12 do in these assays?
TDP1 cell noCPT: inactive; TDP1 cell CPT: inactive; HT1080NT lethal: inactive; HT1080 IDH1KD tx: inactive; ALOX12 inh: inconclusive; IL-1B inflam inh: -83.4

What do the screens show for `CC(C)c1ccc(Oc2cccc3c2S(=O)(=O)N(C2CCCC2)CC(COCc2ccccc2)O3)cc1` (configuration not stated)?
TDP1 cell noCPT: 9.2µM; TDP1 cell CPT: 10.3µM; HT1080NT lethal: inactive; HT1080 IDH1KD tx: inactive; ALOX12 inh: inactive; IL-1B inflam inh: inactive

How did COc1cccc(N2CCN(c3c4c(nc5nncn35)CCC4)CC2)c1 do in these assays?
TDP1 cell noCPT: 8.2µM; TDP1 cell CPT: 23.1µM; ALOX12 inh: inactive

Results for CN1CC[C@@]23CCCCC2C1Cc1ccc(O)cc13 (some centres not stated) ?
TDP1 cell noCPT: inactive[9.04 µM]; TDP1 cell CPT: inactive[9.04 µM]; ALOX12 inh: inactive

What do the screens show for `CCc1ccc(N2CC(C(=O)OCC(=O)Nc3ccc(C#N)c(Cl)c3)CC2=O)cc1` (configuration not stated)?
ALOX12 inh: inactive

Results for COc1nnc(-c2ccc(N3CCCCC3)c(NC(=O)c3ccccc3)c2)c2ccccc12 ?
TDP1 cell noCPT: 14.6µM; TDP1 cell CPT: inconclusive; ALOX12 inh: inactive

What do the screens show for `O=C(Nc1ccc2oc(-c3cccnc3)nc2c1)c1ccc(-c2cccc(Cl)c2)o1`?
TDP1 cell noCPT: 7.3µM; TDP1 cell CPT: inactive; ALOX12 inh: inactive

Results for CCOC(=O)[C@]12Cc3cc(OC)c(OC)cc3[C@H]1N(Cc1ccccc1)C(=O)c1ccccc12 ?
TDP1 cell noCPT: 14µM; TDP1 cell CPT: inconclusive; HT1080NT lethal: inactive; HT1080 IDH1KD tx: inactive; ALOX12 inh: inactive; IL-1B inflam inh: inactive

What do the screens show for `CCOC(=O)[C@]12Cc3ccsc3[C@H]1N(Cc1ccccc1)C(=O)c1ccccc12`?
TDP1 cell noCPT: 18µM; TDP1 cell CPT: inconclusive; HT1080NT lethal: inactive; HT1080 IDH1KD tx: inactive; ALOX12 inh: inactive; IL-1B inflam inh: inactive
